{
  "source": "PubChem BioAssay AID1345085",
  "about": "(National Center for Advancing Translational Sciences (NCATS), 2018)",
  "note": "Results filed as inconclusive are left out. Active and inactive are the calls of the source. Calls follow the shape of the dose curve; as a rule, active = well fitted cell-killing curve with a large enough effect; inconclusive = small, poorly fitted or top-dose-only effect, or effect the other way; inactive = no such curve, though single readings can be large or run the other way. Potency is read from the fitted curve at half-maximal effect.",
  "data": [
    {"test_system": "CAOV3", "experiment": "Confirmatory qHTS for gynecologic anti-cancer compounds from libraries of approved drugs and bioactive compounds; also: nearly all actives have a fitted effect of over 55% in size", "conditions": "gynecologic cancer cell panel viability, ATPlite luminescence, 48 h; series mostly up to 57.6 µM", "how_it_was_run": "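Seeding 1,000 cells per well preceded overnight (16 h) attachment, after which 48 h drug treatment across 57.5 uM–0.977 nM (11 points) was applied. Remaining cellular ATP, detected by ATPlite luminescence, defined IC50.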", "values": [
      {"smiles": "COc1cc(N2CCC(N3CCN(C)CC3)CC2)ccc1Nc1ncc(Cl)c(Nc2ccccc2S(=O)(=O)C(C)C)n1", "Potency": "3.43 µM (active)"},
      {"smiles": "CCN1CCN(Cc2ccc(Nc3ncc(F)c(-c4cc(F)c5nc(C)n(C(C)C)c5c4)n3)nc2)CC1", "Potency": "inactive"},
      {"smiles": "CCN1CCN(Cc2ccc(-c3cc4c(NC(C)c5ccccc5)ncnc4[nH]3)cc2)CC1", "note": "(centres undefined)", "Potency": "27.3 µM (active)"},
      {"smiles": "CCN(CC)CCOc1ccc(/C(=C(\\Cl)c2ccccc2)c2ccccc2)cc1", "Potency": "100 µM (active)"},
      {"smiles": "CN1CCN(CCOc2cc(OC3CCOCC3)c3c(Nc4c(Cl)ccc5c4OCO5)ncnc3c2)CC1", "Potency": "inactive"},
      {"smiles": "Cc1ccc(C(=O)N(CCCN)C(c2oc3cc(Cl)ccc3c(=O)c2Cc2ccccc2)C(C)C)cc1", "note": "(centres undefined)", "Potency": "27.3 µM (active)"},
      {"smiles": "COCCOc1ccc2c(c1)ncn2-c1ccc2cccc(N3CCC(N)CC3)c2n1", "Potency": "inactive"},
      {"smiles": "COc1cc(N2CCC(N(C)C)CC2)ccc1Nc1ncc(Cl)c(Nc2ccccc2P(C)(C)=O)n1", "Potency": "10.9 µM (active)"},
      {"smiles": "Nc1ccn([C@@H]2O[C@H](CO)[C@@H](O)C2(F)F)c(=O)n1", "Potency": "0.217 µM (active)"},
      {"smiles": "S=c1nc[nH]c2nc[nH]c12", "Potency": "0.769 µM (active)"},
      {"smiles": "CC(=O)c1cnc2ccc(-c3cc(Cl)c(O)c(Cl)c3)nc2c1NC1CCC(CN(C)C)CC1", "note": "(centres undefined)", "Potency": "0.157 µM (active)"},
      {"smiles": "C#C[C@]1(O)CC[C@H]2[C@@H]3CCC4=CC(=O)CC[C@@H]4[C@H]3CC[C@@]21CC", "Potency": "inactive"},
      {"smiles": "Cc1cc(Nc2nc(N[C@@H](C)c3ccc(F)cc3)c(C#N)cc2F)n[nH]1", "Potency": "17.2 µM (active)"},
      {"smiles": "Cc1ccc(C(=O)Nc2ccc(CN3CCN(C)CC3)c(C(F)(F)F)c2)cc1C#Cc1cnc2[nH]ncc2c1", "Potency": "30.6 µM (active)"},
      {"smiles": "COc1cc(Nc2ncc(F)c(Nc3ccc4c(n3)N(COP(=O)(O)O)C(=O)C(C)(C)O4)n2)cc(OC)c1OC", "Potency": "3.43 µM (active)"},
      {"smiles": "COc1ccc(CCC(=O)c2c(O)cc(O[C@@H]3O[C@H](CO)[C@@H](O)[C@H](O)[C@H]3O[C@@H]3O[C@@H](C)[C@H](O)[C@@H](O)[C@H]3O)cc2O)cc1O", "Potency": "inactive"},
      {"smiles": "CC(C)C[C@H](NC(=O)[C@H](Cc1ccccc1)NC(=O)c1cnccn1)B(O)O", "Potency": "0.0769 µM (active)"},
      {"smiles": "Cc1cnc(Nc2cccc(CN3CCOCC3)c2)nc1Nc1cccc(S(=O)(=O)NC(C)(C)C)c1", "Potency": "10.9 µM (active)"},
      {"smiles": "Cc1ccn(-c2ccc(-c3ncco3)cc2)c(=O)c1-c1ccc2nc(N)ncc2c1", "Potency": "inactive"},
      {"smiles": "O=C(c1ccc(F)c(F)c1Nc1ccc(I)cc1F)N1CC(O)([C@@H]2CCCCN2)C1", "Potency": "27.3 µM (active)"},
      {"smiles": "OCCNC1CCCc2c1[nH]c1ccc(-c3ccccc3)cc21", "note": "(centres undefined)", "Potency": "24.3 µM (active)"},
      {"smiles": "CO[C@@]12[C@H](COC(N)=O)C3=C(C(=O)C(C)=C(N)C3=O)N1C[C@@H]1N[C@@H]12", "Potency": "inactive"},
      {"smiles": "NC1(c2ccc(-c3nc4ccn5c(=O)[nH]nc5c4cc3-c3ccccc3)cc2)CCC1", "Potency": "inactive"},
      {"smiles": "OCc1ccc(-c2ccc(-c3ccc(CO)s3)o2)s1", "Potency": "0.668 µM (active)"},
      {"smiles": "CN(C)CC/C=C1\\c2ccccc2COc2ccccc21", "Potency": "inactive"},
      {"smiles": "Fc1cc(-c2cccc3ncc(-c4cnn(C5CCNCC5)c4)nc23)cc(F)c1CN1CCOCC1", "Potency": "27.3 µM (active)"},
      {"smiles": "COc1ccccc1N1CCN(CC(O)COc2cccc3ccccc23)CC1", "note": "(centres undefined)", "Potency": "inactive"},
      {"smiles": "CCS(=O)(=O)c1cccc(-c2cc(C(=O)NC3CCN(C)CC3)c(C)c3[nH]c4ncc(C)cc4c23)c1", "Potency": "0.672 µM (active)"},
      {"smiles": "COc1c(C)c2c(c(O)c1C/C=C(\\C)CCC(=O)OCCN1CCOCC1)C(=O)OC2", "Potency": "inactive"},
      {"smiles": "Oc1cn2c(n1)Nc1ccc(Cl)c(Cl)c1C2", "Potency": "inactive"},
      {"smiles": "N#CC1(c2cccc(C(=O)Nc3cc(Oc4ccc5nc(NC(=O)C6CC6)sc5n4)ccc3F)c2Cl)CC1", "Potency": "inactive"},
      {"smiles": "CC(C)Oc1ccc2c(=O)c(-c3ccccc3)coc2c1", "Potency": "15.3 µM (active)"},
      {"smiles": "CCCc1nn(C)c2c(=O)[nH]c(-c3cc(S(=O)(=O)N4CCN(C)CC4)ccc3OCC)nc12", "Potency": "inactive"},
      {"smiles": "Cc1cnc(Nc2ccc(OCCN3CCCC3)cc2)nc1Nc1cccc(S(=O)(=O)NC(C)(C)C)c1", "Potency": "7.69 µM (active)"}
    ]}
  ]
}
